# PTAP-TSG101 blk: inhibitors of HIV-1 PTAP binding to human TSG101, validation. AID 1347069. 44,000 tested, under 10 active. Potency, µM (doses to about 115 µM), hits mostly inhibitors. Fluorescence polarization, FITC-PTAP peptide/Tsg101, 20 min; also: potency is read from the fitted curve at half-maximal effect; 0% is about no effect
#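 Steps: Tsg101 binding domain (10 uM final) in HEPES pH 7.5/NaCl/Tween 20/EDTA/TCEP; add compound; add FITC-PTAP peptide (50 nM final); incubate 20 min r.t.; read polarization.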
# FH mod: Identification of activators of human fumarate hydratase by quantitative high-throughput screening. Fumarate hydratase, mitochondrial (Homo sapiens), P07954. Potency, µM (titrated, usually from 79.9 µM), for inactives: at the highest dose activity change, negative = inhibition, most hits filed as inhibitors. actives 0.22% (n = 54,000). FH coupled MDH/diaphorase resazurin fluorescence, 15 min; also: potency is read from the fitted curve at half-maximal effect; % is scaled to controls: 0 for no effect and ±100 for the full control effect; the screen sought activators but most active calls are inhibition curves; nearly all actives have a fitted effect of over 45% in size
# GPR32 ag: activates human resolvin D1 receptor GPR32; O75388; CHO-K1 GPR32 beta-arrestin PathHunter luminescence, 90 min; zero percent set by DMSO-only wells; activation, % at 76.9 µM; actives 2.5% (n = 48,000);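 active = activation of at least 60% and not above a set upper limit, about 1 call in 100 departs from these limits; inconclusive = activation of 40% to 60%, or above that upper limit; inactive = activation under 40%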; also: 0% is about no effect
#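 Agonism was scored by beta-Gal fragment complementation (chemiluminescent read, 1 h detection at ambient temperature) reporting beta-arrestin binding to GPR32 in engineered CHO-K1 cells. Compound treatment lasted 90 min at 37 C, normalized to a DMSO basal control.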
# GALK inh: GALK (human) enzyme inhibition | recombinant GALK, Kinase-Glo ATP luminescence, 1 h | Potency, µM (titrated, usually from 57.5 µM), for inactives: at the top dose activity, negative = inhibition, usual class: inhibitors | 44,000 tested, under 10 active | AID 1347072;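 also: plate controls were full GALK reaction for no effect and reaction lacking GALK for full effect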
#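 Luminescent ATP-depletion readout (Kinase-Glo Plus) after 1 h room-temperature incubation of human GALK (5 nM) with galactose 100 µM and ATP 35 µM, pH 8.0 HEPES/Mg2+ buffer; compounds tested in qHTS format.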
# GALC G270D up: raises human GALC G270D mutant activity in cells. P54803. 145M-Twi-hGALC-G270D cells (Twitcher mouse brain line with human GALC G270D), HMU-beta-Gal fluorescence, 48 h. Potency, µM (series often up to 57.5 µM), most hits filed as activators. actives 0.1% (n = 45,000). AID 1159614; also: potency is read from the fitted curve at half-maximal effect; 0% is about no effect; nearly all actives have a fitted effect of over 65% in size
# Target sequence (P54803 whole entry G286D): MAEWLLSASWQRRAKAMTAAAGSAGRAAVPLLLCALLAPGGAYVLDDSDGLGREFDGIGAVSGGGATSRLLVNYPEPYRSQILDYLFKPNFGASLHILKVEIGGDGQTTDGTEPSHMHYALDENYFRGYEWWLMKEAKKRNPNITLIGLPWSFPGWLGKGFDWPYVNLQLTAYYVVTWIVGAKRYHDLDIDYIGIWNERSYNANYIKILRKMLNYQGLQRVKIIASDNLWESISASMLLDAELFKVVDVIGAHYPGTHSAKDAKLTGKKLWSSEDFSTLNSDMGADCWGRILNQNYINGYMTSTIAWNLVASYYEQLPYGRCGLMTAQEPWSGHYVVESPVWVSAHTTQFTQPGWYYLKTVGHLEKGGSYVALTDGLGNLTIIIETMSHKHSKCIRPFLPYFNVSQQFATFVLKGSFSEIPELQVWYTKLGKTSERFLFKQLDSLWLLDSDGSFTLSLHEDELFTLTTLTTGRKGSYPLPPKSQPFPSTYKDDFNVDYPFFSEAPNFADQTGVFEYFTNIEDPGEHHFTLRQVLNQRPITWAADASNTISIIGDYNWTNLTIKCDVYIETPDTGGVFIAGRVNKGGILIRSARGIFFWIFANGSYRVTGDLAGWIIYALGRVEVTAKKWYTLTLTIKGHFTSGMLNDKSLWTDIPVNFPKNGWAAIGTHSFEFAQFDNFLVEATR
#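 Fluorogenic HMU-b-Gal hydrolysis (0.1 mM final, pH 5.2 citrate-phosphate with 1 mg/mL sodium taurocholate; carbonate stop buffer) measures mutant GALC activity after compound treatment of live 145M-Twi Twitcher brain cells stably carrying human GALC-G270D, with wild-type GALC line alongside; activation sought.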
# B2AR arrestin ag: ADRB2 beta-arrestin recruitment. HTLA Tango cells, beta-arrestin recruitment, luciferase luminescence, 18 h. Potency, µM (titrated, usually from 46.1 µM), most hits filed as activators. 44,000 tested, under 10 active. P07550;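 also: potency is read from the fitted curve at half-maximal effect; 0% = DMSO and full agonism = EC100 isoproterenol or metaproterenol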
#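 Tango cells expressing recombinant beta2-AR and beta-arrestin were treated with compounds (up to 46 microM titration) in DMEM with 1% FBS for 18 hr at 37 degrees C. Beta-arrestin recruitment drove tTA-dependent luciferase, read by luminescence; curves were fitted and classed.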
# Starred values were filed as active, the others as inactive; i = inactive; ? = inconclusive; · = no result shown; ! = not active in a repeat; [ ] = dose if it differs, or a comment. The list is not random: actives were taken first. Their share in the collection is about 2.8%. Unless noted, calls follow the shape of the dose curve; as a rule, active = well fitted curve in the direction sought with a large enough effect; inconclusive = small, poorly fitted or top-dose-only effect, or another doubt; inactive = no such curve, though single readings can be large; an effect the other way counts as inactive or inconclusive.
SMILES,PTAP-TSG101 blk,FH mod,GPR32 ag,GALK inh,GALC G270D up,B2AR arrestin ag
Cc1cc(-n2ccnc(NCCc3ccc(S(N)(=O)=O)cc3)c2=O)ccc1Br,i,-3%,120*,4%,i,i
CC1CCCN(C(=O)c2cc3c(Cl)nc4ccccc4c3s2)C1 (centres undefined),i,-25%,108*,-1%,i,i
Cc1cc(C)cc(N(CC(=O)Nc2ccc(C(F)(F)F)cc2)S(=O)(=O)c2c(C)[nH]c(=O)[nH]c2=O)c1,i,-12%,112*,-1%,i,i
Cc1ccc(-n2nc(C(C)(C)C)cc2NC(=O)NCc2cc(F)ccc2Oc2ccc3c(cnn3CCO)c2)cc1,·,-11%,·,·,·,·
CC1CC(C(O)C(C)(C)O)OC2CC3(C)C4(C)CCC5C(C)(C)C(=O)CCC5(C)C4CCC3(O)C12O (centres undefined),·,6%[53.3 µM],·,·,·,·
CCc1ccc(NC(=O)CN2C(=O)CCSc3ccccc32)cc1,i,2%,63*,6%,i,i
Cc1ccc(NC(=O)C2CCN(S(=O)(=O)c3cccc4nonc34)CC2)cc1C,i,-1%,101*,1%,i,i
CCCc1cc(=O)[nH]c(Nc2ccc(C(=O)O)cc2)n1,i,·,-2,0%,·,i
CCOc1cc(CNCCSc2nnnn2C)cc(Cl)c1OCc1ccc(Cl)cc1,i,?,26,-2%,i,i
CC(C)CC(=O)O[C@@H]1OC=C(CO[C@@H]2O[C@H](CO[C@@H]3O[C@H](CO)[C@@H](O)[C@H](O)[C@H]3O)[C@@H](O)[C@H](O)[C@H]2O)[C@H]2C[C@H](O)[C@@H](CO)[C@@H]12,·,6%[20.6 µM],·,·,·,·
Cc1c(Cl)cccc1-c1ccc(C(=O)Nc2ccc(F)cc2)o1,i,-20%,61*,-4%,i,i
Cc1ccc(Cl)cc1-n1ncc2c(N3CCC(C)CC3)ncnc21,i,-11%,62*,2%,i,i
COc1ccc(Nc2nc(N)nc(CSc3nc4ccccc4s3)n2)cc1,i,?,?,0%,i,i
Cc1ccc(CN2COc3ccc4c(C)cc(=O)oc4c3C2)cc1,i,-4%,5,2%,25µM*,i
COc1c(C(C)C)c(O)c(O)c2c1C(OC)[C@H]1OC(=O)[C@@]23CCCC(C)(C)[C@H]13 (some centres undefined),·,13µM*,·,·,·,·
COc1cccc(C2=CC(c3ccccc3F)n3ncc(C(=O)Nc4ccc(F)cc4)c3N2)c1 (centres undefined),i,-26%,71*,3%,i,i
COc1cc(CNc2ccc3[nH]c(=O)[nH]c3c2)cc(Br)c1OCc1ccc(F)cc1,i,?,19,-2%,i,i
Cc1ccc2c(c1)-c1c(cnn1CC(=O)N1CCN(c3ccccc3F)CC1)CO2,i,-2%,-14,6%,i,i
CCc1ccc(/C=C2/SC(=S)NC2=O)cc1,·,16µM*,7,·,·,·
Cc1ccc2c(c1)c(=O)c1ccccc1n2CCCC(=O)Nc1ccc(C)c(C)c1,i,-16%,-2,-4%,40µM*,i
O=C(CSc1ncc(CO)n1Cc1ccccc1)Nc1nc2ccccc2s1,i,-2%,60*,-2%,i,i
COc1cc(-c2nc3sccn3c2Nc2c(C)cccc2C)ccc1O,i,16µM*,-17,-1%,i,i
CCOc1ccc(/C=C2\SC(=O)N(CCN)C2=O)cc1,·,9%,·,·,·,·
CC(C)c1ccc2oc3nc(N)c(C(=O)O)cc3c(=O)c2c1,·,-10%[53.3 µM],104*,·,i,·
CCCCNC(=O)c1ccc(-c2nc(CS(=O)(=O)c3ccc(C)cc3)c(C)o2)cc1,i,-11%,69*,0%,i,i
SMILES,PTAP-TSG101 blk,FH mod,GPR32 ag,GALK inh,GALC G270D up,B2AR arrestin ag
CCc1ccccc1Nc1cc(C(=O)NCCCN(C)C2CCCCC2)c2ccccc2n1,i,-1%,79*,0%,i,i
CCOC(=O)[C@H](CCc1ccccc1)CC1(C(=O)N[C@H]2CCc3ccccc3N(CC(=O)O)C2=O)CCCC1,·,0%,·,·,·,·
O=C(c1cccc(Cl)c1F)N1CCN(Cc2cccc(Nc3nccs3)n2)CC1,·,7%,·,·,·,·
Cc1ccc(NC(=O)/C(C#N)=C\c2ccc(-c3ccc(Cl)cc3)o2)c(C)c1,i,10%,-6,0%,i,?
Cc1c(Cl)cccc1Nc1ccccc1C(=O)O,·,-9%[53.3 µM],?,·,i,·
COc1cc(CNc2ccc3[nH]c(=O)[nH]c3c2)cc(Cl)c1OCc1ccc(F)cc1,i,35µM*,-2,-11%,i,i
Cc1ccc(-n2ccnc(NCCc3ccccc3)c2=O)cc1C,i,-15%,16,1%,i,i
Cc1cccc(C)c1NC(=O)C1CCN(S(=O)(=O)c2cccc3nsnc23)CC1,i,1%,-2,0%,i,i
COC(=O)c1cc(Nc2nc3ccccc3nc2NS(=O)(=O)c2ccc(C)cc2)ccc1Cl,i,?,99*,0%,i,i
C[n+]1cc2c3c(ccc2c2ccc4cc5c(cc4c21)OCO5)OCO3,·,16µM*!,?,·,i,·
CNC(=O)[C@H]1O[C@@H](n2cnc3c(NCc4cccc(I)c4)ncnc32)[C@H](O)C1O (some centres undefined),·,-7%[53.3 µM],·,·,·,·
CC[C@H](C)/C=C(C)/C=C/C1=CC2=C(Cl)C(=O)[C@](C)(O)[C@H](OC(C)=O)[C@H]2CO1,·,-12%[53.3 µM],·,·,·,·
Cc1[nH]c2ccccc2c1C1(O)C(=O)N(Cc2ccccc2Cl)c2ccccc21 (centres undefined),i,?,105*,7%,i,i
COC(=O)c1ccccc1NC(=O)[C@H]1O[C@@H]2OC(C)(C)O[C@@H]2[C@H]2OC(C)(C)O[C@H]21,i,9%,-37,0%,i,i
Cc1cc(C)cc(NC(=O)c2ccc3oc(=O)c(S(=O)(=O)c4ccc(F)cc4)cc3c2)c1,i,3%,103*,0%,i,i

# Source: PubChem
